The values below come from PubChem BioAssay AID720646 (Broad Institute, 2013).

Each structure is given as a SMILES string. The campaign covered roughly 1,000 compounds. About 25 (2%) were called active.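 How the source made its calls: active means fitted rise in melting shift crosses a set limit at or below the top valid dose tested; inconclusive means flat fit at mid-level activity, or a poor quality fit; inactive means the rest.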 Only a sample is shown.

Sequence of Fibroblast growth factor 22 (Homo sapiens) (Q9HCT0 whole entry, looked up): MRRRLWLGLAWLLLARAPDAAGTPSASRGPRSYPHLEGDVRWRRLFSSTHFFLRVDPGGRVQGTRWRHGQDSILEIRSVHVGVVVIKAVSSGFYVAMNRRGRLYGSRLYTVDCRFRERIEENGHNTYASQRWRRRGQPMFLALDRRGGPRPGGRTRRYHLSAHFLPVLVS

The assay concerns the target Fibroblast growth factor 22 (Homo sapiens) (UniProt Q9HCT0). Kind of assay: FGF22 melting temperature shift by ligands – biophysical, thermal shift, cherry-pick retest, FGF22 synaptogenesis inhibitor project, dose response (AID 720646). The note with it: recombinant FGF22 thermal shift, SYPRO orange fluorescence; series mostly up to 38 µM.
`O=C(N/N=C/c1ccc(OCc2ccccc2)cc1)c1ccc(O)cc1`: the result was inactive.

For `CN1C(=O)c2cc(NC(=O)c3cccc(F)c3)ccc2OC[C@@H]2O[C@H](CC(=O)N3CCc4ccccc4C3)CC[C@@H]21`, the result was inactive.

As to `CNC[C@@H]1Oc2ccc(NC(=O)C3CCCCC3)cc2C(=O)N([C@@H](C)CO)C[C@H]1C`, the result was inactive.

With `O=C(c1ccccc1F)N1CC(=O)N2[C@H](C1)[C@H](c1ccc(-c3ccc(F)cc3)cc1)[C@@H]2CO`, the outcome was inactive.

In the case of `CCCCN1CC(N2CCN(Cc3cccc(C)c3)CC2)CS1(=O)=O` (stereo unspecified), the result was inactive.

As for `O=C(Cc1cccnc1)N[C@H]1CC[C@H](CCn2cc(-c3ccccc3F)nn2)O[C@H]1CO`, the outcome was inactive.

As for `CC(=O)NC[C@@H]1[C@@H](c2ccccc2)[C@@H](CO)N1C(=O)Cc1cccnc1`, the outcome was inactive.

Turning to `O=S(=O)(ON(c1ccccc1)S(=O)(=O)c1ccccc1)c1ccccc1`, the result was inactive.

Consider `O=C1C=CCCN1C(=O)/C=C/c1ccc(F)cc1`, for which the outcome was inactive.

On to `CC(=O)N1c2ccc(S(=O)(=O)N3CCC(C(=O)NCc4ccc(F)cc4)CC3)cc2CC1C` (stereo unspecified), for which the outcome was inactive.

Take `CCCOc1ccc(NC(=O)CC2C(=O)N(C)C(=S)N2Cc2ccc3c(c2)OCO3)cc1` (stereo unspecified): the outcome was inactive.

`Cc1cccc(S(=O)(=O)N2C[C@@H](O)COC[C@H]3O[C@H](CC(=O)Nc4ccc(-c5ccccc5)cc4)CC[C@@H]32)c1`: the result was inactive.

In the case of `Cc1c(CCO)sc[n+]1CC(=O)OC12CC3CC(CC(C3)C1)C2`, the outcome was inactive.

In the case of `COc1cc(NC(=O)c2ccc3c(c2)OCO3)ccc1NC(=O)c1cccs1`, the result was inactive.

For the molecule `O=C(N[C@@H]1C=C[C@H](CC(=O)N2CCCCC2)O[C@H]1CO)c1cccc(F)c1`, the result was inactive.

For the molecule `CS(=O)(=O)c1ccc2nc(NC(=O)c3ccc(Cl)nc3)sc2c1`, the result was inactive.

Consider `CC(=O)Nc1ccc(S(=O)(=O)N(CCc2ccccc2)CC(=O)N/N=C/c2ccc(C(=O)O)cc2)cc1`, for which the result was inactive.

Regarding `COCCN(C(=O)C(C)C)c1nnc(-c2ccc(C(C)(C)C)cc2)s1`, the outcome was inactive.

For the molecule `Cc1ccc(NC(=O)Nc2cccnc2)cc1`, the result was inactive.

As for `CN1C(=O)c2cccc3c(N)ccc(c23)C1=O`, the outcome was inactive.

Consider `O=C(N/N=C/c1ccc([N+](=O)[O-])cc1)c1c[nH]c2ccccc12`, for which the result was inactive.

With `O=C(Nc1ccccc1F)N1[C@H](CO)[C@H]2c3ccccc3NC[C@H]21`, the outcome was inactive.

Regarding `C[C@@H]1CN([C@@H](C)CO)S(=O)(=O)c2ccc(-c3ccncc3)cc2O[C@@H]1CN(C)C(=O)Nc1ccc(F)cc1`, the outcome was inactive.

As for `O=C(NN1C(=O)C2C3C=CC(O3)C2C1=O)c1ccccc1` (stereo unspecified), the outcome was inactive.

`COc1ccccc1C(=O)NNC(=O)c1ccc(NC(=O)c2ccccc2)cc1`: the result was inactive.

Consider `NS(=O)(=O)c1cccc(NC(=O)COC(=O)c2cc([N+](=O)[O-])ccc2N2CCCC2)c1`, for which the result was inactive.

For `COc1ccccc1NC(=O)N1[C@H](C#N)[C@H](c2ccccc2)[C@H]1CO`, the outcome was inactive.

With `OC[C@H]1[C@H](c2ccc(-c3cccnc3)cc2)[C@H]2CN(Cc3ccccn3)CCCCN21`, the outcome was inactive.

With `O=C(Nc1nnc(-c2ccccc2F)s1)c1ccccc1F`, the outcome was inactive.

In the case of `C[C@H]1CN([C@@H](C)CO)C(=O)Cc2cc(NC(=O)Cc3cn(C)c4ccccc34)ccc2O[C@@H]1CN(C)Cc1ccccc1`, the outcome was inactive.

With `CC(C)NC(=O)N(C)C[C@@H]1Oc2c(NC(=O)c3nc4ccccc4s3)cccc2C(=O)N([C@H](C)CO)C[C@H]1C`, the result was inactive.

With `O=C(C[C@H]1CC[C@H]2[C@@H](COC[C@H](O)CN2S(=O)(=O)c2cccc(Cl)c2)O1)Nc1ccccc1`, the result was inactive.

`COc1ccc(-c2ccc([C@H]3[C@H]4CN(C(=O)c5ccc6c(c5)OCO6)CCCCN4[C@H]3CO)cc2)cc1`: the outcome was inactive.

For `O=C(N/N=C/c1c[nH]c2ccccc12)c1cc2ccccc2o1`, the result was inactive.

For `COc1cc([N+](=O)[O-])ccc1NC(=O)CN1CCCC1`, the outcome was inactive.

With `COCC(=O)Nc1ccc2c(c1)OC[C@H](C)N(C)C[C@@H](C)[C@@H](OC)CN(C)C2=O`, the result was inactive.

`Cc1ccc(S(=O)(=O)NCCC(=O)Nc2ccc(C)c(Cl)c2)cc1C`: the outcome was inactive.

For `COc1ccc(-c2cc(=O)oc3cc(OCC(=O)N[C@@H](Cc4c[nH]c5ccccc45)C(=O)O)ccc23)cc1`, the result was inactive.

For `C[C@H]1CN([C@@H](C)CO)S(=O)(=O)c2ccc(C3=CCCC3)cc2O[C@H]1CN(C)C(=O)Nc1ccc2c(c1)OCO2`, the outcome was inactive.

With `O=C(C[C@H]1C[C@@H]2c3cc(NC(=O)Nc4ccc(C(F)(F)F)cc4)ccc3O[C@@H]2[C@@H](CO)O1)NCC1CC1`, the outcome was inactive.

In the case of `CC(C)(C)N1C(=O)c2c(C(=O)OCc3ccccc3)[nH]c(-c3ccccc3)c2C1=O`, the result was inactive.

In the case of `Cc1ccc(S(=O)(=O)Nc2nc3ccccc3s2)cc1[N+](=O)[O-]`, the result was inactive.

With `O=C(N/N=C/c1ccc(Cl)c(Cl)c1)c1ccc2nc[nH]c2c1`, the result was inactive.

Consider `O=C(COc1ccc([N+](=O)[O-])cc1)Nc1cccc(C(=O)Nc2ccccc2C(=O)O)c1`, for which the result was inactive.

Regarding `O=C(NCCc1c[nH]c2ccccc12)C(=O)NCC1CCCO1` (stereo unspecified), the outcome was inactive.

In the case of `Cc1ccc(NC(=O)O/N=C/c2cccc([N+](=O)[O-])c2)cc1`, the result was inactive.

Take `Cc1ccc(S(=O)(=O)N(C)C[C@@H]2Oc3cc(C4=CCCC4)ccc3S(=O)(=O)N([C@@H](C)CO)C[C@@H]2C)cc1`: the result was inactive.

Turning to `CCn1ccnc1CN(C)C(=O)c1ccc2nc(Cc3ccc(OC)cc3)oc2c1`, the result was inactive.

Turning to `C[C@@H]1CCCCO[C@@H](CN(C)Cc2ccncc2)[C@H](C)CN([C@H](C)CO)C(=O)c2cc(NC(=O)Cc3ccccc3)ccc2O1`, the outcome was inactive.

With `C[C@@H]1CN([C@H](C)CO)S(=O)(=O)c2ccc(-c3ccncc3)cc2O[C@@H]1CN(C)C(=O)Nc1ccc(C(F)(F)F)cc1`, the result was inactive.

For the molecule `CC(C)NC(=O)N1C[C@@H]2[C@H](c3ccccc31)[C@H](CO)N2C(=O)c1ccccn1`, the outcome was inactive.
